Data on ten compounds can be found in PubChem BioAssay (NCATS).

Values joined by “and” are separate entries in the source; they are usually repeats but may differ in a detail not shown here. Equal values may be shown once. Results filed as inconclusive are left out. Active and inactive are the calls of the source. Unless noted, the call rests on the fitted dose curve; in most records, active means well fitted curve in the direction sought with a large enough effect; inconclusive means small, poorly fitted or top-dose-only effect, or another doubt; inactive means no such curve, though single readings can be large; an effect the other way counts as inactive or inconclusive.

Experiment [1] in a line: qHTS to identify inhibitors of the type 1 interferon - major histocompatibility complex class I in skeletal muscle: primary screen against the NCATS Mechanism Interrogation Plate v5.0 (MIPE) Libary (AID 1347411). Further: nearly all actives have a fitted effect of over 65% in size. A digest of the protocol:
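Immortalized human C25cl48 myoblasts with HiBit knocked into endogenous HLA-B*08:01 were stimulated with 4.0 ng/ml IFN-beta and exposed to compounds (11-point 1:3 titration, top 46 uM final) for 24 hrs at 37 C; HiBiT lytic luminescence measured.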

Experiment [2] deals with Protein phosphatase 1D (Homo sapiens) (UniProt O15297). The experiment in a line: RapidFire Mass Spectrometry qHTS Assay for Modulators of WT P53-Induced Phosphatase 1 (WIP1) (AID 1347424).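 Further: amount of dephosphorylated VEPPL-S-QETFS peptide product formed by WIP1; series mostly up to about 63 µM.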 In outline: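 10 nM WIP1 preincubated with compounds 1 hr at room temperature in pH 7.5 Tris buffer with 30 mM MgCl2, 1 mM TCEP; 2 uM VEPPL-pS-QETFS phosphopeptide for 5 min, formic acid quench; dephosphorylated product quantified by RapidFire MS against labelled standard.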
Chain of Protein phosphatase 1D (Homo sapiens) (O15297 whole entry, looked up): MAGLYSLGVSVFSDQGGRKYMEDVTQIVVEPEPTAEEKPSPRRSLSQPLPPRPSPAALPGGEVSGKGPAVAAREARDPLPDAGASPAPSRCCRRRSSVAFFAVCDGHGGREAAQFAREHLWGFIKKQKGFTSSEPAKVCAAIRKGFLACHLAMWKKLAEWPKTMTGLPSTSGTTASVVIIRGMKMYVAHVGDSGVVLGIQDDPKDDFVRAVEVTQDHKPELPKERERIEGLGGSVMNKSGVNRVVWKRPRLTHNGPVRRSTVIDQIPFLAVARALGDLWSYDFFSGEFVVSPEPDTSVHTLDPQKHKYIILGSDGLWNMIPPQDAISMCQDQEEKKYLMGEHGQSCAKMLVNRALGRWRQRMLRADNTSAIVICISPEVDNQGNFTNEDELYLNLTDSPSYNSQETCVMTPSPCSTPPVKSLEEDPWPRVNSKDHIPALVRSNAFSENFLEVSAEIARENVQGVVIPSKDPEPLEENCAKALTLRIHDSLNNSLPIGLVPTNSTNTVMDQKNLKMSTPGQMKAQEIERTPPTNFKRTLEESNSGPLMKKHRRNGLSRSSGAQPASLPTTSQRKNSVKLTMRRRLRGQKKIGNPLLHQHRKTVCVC

Experiment [3] shares this target. Nature of the experiment: Rhodamine-PBP qHTS Assay for Modulators of WT P53-Induced Phosphatase 1 (WIP1) (AID 1347425). A digest of the protocol:
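Steps: enzyme with Rh-PBP sensor and compounds, room-temperature incubation of 1 hr, baseline read, addition of VEPPL-pS-QETFS (10 uM final), kinetic fluorescence reads at 525/598 nm. Activity equals final minus baseline signal.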

The nature of experiment [4]: Primary qHTS for inhibitors of La Crosse Virus (LACV) - induced cell death in SH-SY5Y cells (AID 1508616).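 Further: top concentration of the series differs between compounds; higher means more rescue of cells from virus-induced death.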 In outline: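 Luminescent ATP readout (ATPLite 1step, 5 min room temperature) measured rescue from LACV-induced death after 6 days of infection at 0.01 MOI; normalized to infected DMSO wells and uninfected DMSO wells.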
In experiment [5] the target is Calcium and integrin-binding protein 1 (Homo sapiens) (UniProt Q99828). The experiment in a line: Primary qHTS for Identification of Calcium Integrin Binding Protein 1 (CIB1) Competitor (AID 1508620).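 Further: GST tagged CIB1 binding a fluorescein labelled alphaIIb integrin peptide tracer; top concentration of the series differs between compounds.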 In outline:
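Fluorescence polarization competition: GST-tagged CIB1 (1 uM final) preincubated with compound 15 min at room temperature, then FITC-labelled alphaIIb peptide (100 nM final) added. After 15 min at room temperature, polarization read at Ex 480/Em 540.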
(In general: Quantitative high-throughput screening tests each substance at several concentrations.)

A short description of experiment [6]: Primary qHTS for small molecule stabilizers of the endoplasmic reticulum resident proteome: Secreted ER Calcium Modulated Protein (SERCaMP) assay (AID 1508630). In outline: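 GLuc-SERCaMP-expressing SH-SY5Y cells, pretreated 16 h with compound, are challenged with thapsigargin to empty ER calcium stores; after 4 h, coelenterazine is added directly to the medium and luminescence is imaged.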

Experiment [7] is described as follows: A High-Content qHTS Against Drug Library for the Identification of Small Molecules that Inhibit DYT1 Early Onset Primary Dystonia-Associated Cell Pathology (AID 1645839; calls by dose curve; further: series mostly up to about 46 µM). In outline: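 Flp-In T-REx 293 cells with tetracycline-inducible EGFP-delE hTOR1A (WT EGFP-hTOR1A as reference), 800 cells/well; compound added with tetracycline, 48 h at 37 C. Fixed, permeabilized cells imaged; %pathology (punctate TorsinA) primary, cell count counterscreen.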

The target of experiment [8] is Cytochrome P450 2D6 (Homo sapiens) (UniProt P10635). Nature of the experiment: Cytochrome P450 family 2 subfamily D member 6 (CYP2D6) small molecule antagonists: luciferase biochemical (cell-free) qHTS assay (AID 1645840; active means well fitted curve in the direction sought with a large enough effect in the repeat runs; an effect the other way counts as inactive or inconclusive; further: nearly all actives have a fitted effect of over 55% in size; further: potency means the concentration at half of the fitted maximal effect). A digest of the protocol: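 P450-Glo luminescent screen: recombinant CYP2D6 enzyme–proluciferin substrate mix preincubated with compound 10 min at room temperature, then NADPH regeneration added for 1 h at room temperature. Detection reagent added for 20 min; luciferin light read as relative luminescence units.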
Chain of Cytochrome P450 2D6 (Homo sapiens) (P10635 whole entry, looked up): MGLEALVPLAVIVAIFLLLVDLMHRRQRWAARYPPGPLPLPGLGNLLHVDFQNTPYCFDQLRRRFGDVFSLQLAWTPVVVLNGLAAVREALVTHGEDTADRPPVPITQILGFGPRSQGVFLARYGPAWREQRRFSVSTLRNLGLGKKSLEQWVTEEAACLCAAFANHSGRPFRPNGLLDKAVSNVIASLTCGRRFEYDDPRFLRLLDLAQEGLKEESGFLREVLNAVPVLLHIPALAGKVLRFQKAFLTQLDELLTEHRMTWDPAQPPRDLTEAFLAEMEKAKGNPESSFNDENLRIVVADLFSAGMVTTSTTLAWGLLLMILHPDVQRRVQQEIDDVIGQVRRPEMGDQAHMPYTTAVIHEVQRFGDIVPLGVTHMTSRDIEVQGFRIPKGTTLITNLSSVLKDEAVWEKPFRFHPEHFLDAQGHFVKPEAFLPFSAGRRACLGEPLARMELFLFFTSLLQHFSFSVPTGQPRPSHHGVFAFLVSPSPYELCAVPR

In experiment [9] the target is Cytochrome P450 2C9 (Homo sapiens) (UniProt P11712). The experiment in a line: Cytochrome P450 family 2 subfamily C member 9 (CYP2C9) small molecule antagonists: luciferase biochemical (cell-free) qHTS assay (AID 1645842; active means well fitted curve in the direction sought with a large enough effect in the repeat runs; an effect the other way counts as inactive or inconclusive; further: nearly all actives have a fitted effect of over 55% in size; further: potency means the concentration at half of the fitted maximal effect). In outline: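 Luminescence, after 20 min with luciferin detection reagent, reflected CYP2C9 turnover during a 1 h NADPH-driven reaction at 37C. Enzyme-substrate mix contained 0.4% bovine serum albumin and was preincubated with compound 10 min at room temperature.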
Chain of Cytochrome P450 2C9 (Homo sapiens) (P11712 whole entry, looked up): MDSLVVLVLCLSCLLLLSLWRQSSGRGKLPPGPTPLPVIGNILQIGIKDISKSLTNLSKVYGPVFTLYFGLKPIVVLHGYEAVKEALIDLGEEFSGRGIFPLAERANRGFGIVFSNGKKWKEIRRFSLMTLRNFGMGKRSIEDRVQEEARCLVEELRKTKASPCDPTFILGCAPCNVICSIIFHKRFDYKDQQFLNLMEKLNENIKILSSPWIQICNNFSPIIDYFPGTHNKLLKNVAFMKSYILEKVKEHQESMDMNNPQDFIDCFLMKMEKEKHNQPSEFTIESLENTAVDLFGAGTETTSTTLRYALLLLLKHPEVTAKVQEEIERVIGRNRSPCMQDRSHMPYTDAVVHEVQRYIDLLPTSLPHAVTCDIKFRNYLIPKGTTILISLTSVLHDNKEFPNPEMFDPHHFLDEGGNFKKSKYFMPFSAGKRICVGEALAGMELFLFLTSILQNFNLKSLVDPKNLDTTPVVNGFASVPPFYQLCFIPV

Experiment [10] is described as follows: Primary qHTS for inhibitors of nuclear receptor binding SET domain protein 2 (NSD2) in an isogenic RCH-ACV NSD2 p.E1099K mutant (9B) (AID 1645876). Further: nearly all actives have a fitted effect of over 70% in size. Further: potency means the concentration at half of the fitted maximal effect.
A short description of experiment [11]: Validation qHTS assay for inhibitors of Activation Induced Cytidine Deaminase (AID): UDG Counterscreen signal (AID 1347427). In outline:
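Counterscreen read of UDG activity (2 U/mL, 4/3x) in the FRET deamination format with AID (1 uM, 4/3x), DJC20/DJC23 substrates (250 nM, 4x), 4 h at room temperature. NaOH stop, fluorescence at 560 ex/665 em.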

The target of experiment [12] is Single-stranded DNA cytosine deaminase (Homo sapiens) (UniProt Q9GZX7). The experiment in a line: Validation qHTS assay for inhibitors of Activation Induced Cytidine Deaminase (AID): AID signal (AID 1347429). In outline: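 AID and UDG were combined and compounds added at final up to 114 uM, then DJC20/DJC23 FRET substrate was added for 4 hr at room temperature. NaOH was then added for 30 min before fluorescence was read at 540/590 nm.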
Chain of Single-stranded DNA cytosine deaminase (Homo sapiens) (Q9GZX7 whole entry, looked up): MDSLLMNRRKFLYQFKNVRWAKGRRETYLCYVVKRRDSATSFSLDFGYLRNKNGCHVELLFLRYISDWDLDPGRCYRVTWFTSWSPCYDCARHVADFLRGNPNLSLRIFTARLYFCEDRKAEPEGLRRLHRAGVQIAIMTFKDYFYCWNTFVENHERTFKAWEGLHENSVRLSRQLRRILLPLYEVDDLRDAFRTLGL

The target of experiment [13] is Calcium and integrin-binding protein 1 (Homo sapiens) (UniProt Q99828). Nature of the experiment: Validation qHTS for Identification of Calcium Integrin Binding protein 1 (CIB1) Competitor (AID 1508618). A digest of the protocol:
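In this qHTS validation, the LOPAC set (up to 114 uM) was tested for blocking CIB1 binding to a fluorescein-tagged alphaIIb peptide, with FP detection at 480/540 nm.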

Experiment [14] can be described thus: Counterscreen qHTS for small molecule stabilizers of the endoplasmic reticulum resident proteome: GLuc-NoTag assay (AID 1508627).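 Further: SH-SY5Y cells given compound then 100 nM thapsigargin to empty ER calcium; series mostly up to about 76 µM.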 A digest of the protocol: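 SH-SY5Y cells stably expressing constitutively secreted GLuc without SERCaMP tag, exposed to compound for 19 hr, then to 100 nM thapsigargin for 4 hr at 37C. Medium luciferase was read by coelenterazine luminescence without lysis.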
(Counterscreens check selectivity or assay interference.)

The nature of experiment [15]: Confirmatory qHTS for small molecule stabilizers of the endoplasmic reticulum resident proteome: Secreted ER Calcium Modulated Protein (SERCaMP) assay (AID 1508628). Further: potency means the concentration at half of the fitted maximal effect; nearly all actives have a fitted effect of over 40% in size. A digest of the protocol: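 We seeded SH-SY5Y-GLuc-SERCaMP cells, added compounds (three concentrations in the primary run, eleven up to 76.6 uM in confirmation), incubated 16 h, depleted ER calcium with thapsigargin, and read luciferase 4 h later.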

Experiment [16] addresses Papain (Carica papaya) (UniProt P00784). Nature of the experiment: Primary qHTS assay for inhibitors of the protease papain (AID 1645873).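 Further: papain turnover of Z-FR-AMC read as the AMC fluorescence gain over 10 min; series mostly up to about 50 µM.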

Chain of Calcium and integrin-binding protein 1 (Homo sapiens) (Q99828 whole entry, looked up): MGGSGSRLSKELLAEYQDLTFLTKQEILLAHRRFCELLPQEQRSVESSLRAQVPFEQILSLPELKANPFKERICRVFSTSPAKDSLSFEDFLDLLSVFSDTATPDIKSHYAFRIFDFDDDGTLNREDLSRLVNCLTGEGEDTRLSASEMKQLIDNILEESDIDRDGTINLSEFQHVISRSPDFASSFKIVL
Chain of Papain (Carica papaya) (P00784 whole entry, looked up): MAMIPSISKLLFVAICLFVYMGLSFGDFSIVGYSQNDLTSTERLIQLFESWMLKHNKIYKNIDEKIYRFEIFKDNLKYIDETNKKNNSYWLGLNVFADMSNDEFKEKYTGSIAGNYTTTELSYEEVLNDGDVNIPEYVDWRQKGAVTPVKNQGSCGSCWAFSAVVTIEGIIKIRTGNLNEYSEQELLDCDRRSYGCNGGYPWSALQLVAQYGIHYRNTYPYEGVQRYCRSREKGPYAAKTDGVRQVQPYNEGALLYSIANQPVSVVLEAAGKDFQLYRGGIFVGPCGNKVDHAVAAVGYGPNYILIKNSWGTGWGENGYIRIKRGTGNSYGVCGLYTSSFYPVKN

Take `Cc1cc(=O)oc2cc(O)ccc12`: the Potency entry in experiment [1], in experiment [2], in [4], in [5], in experiment [6] and in [7] was “inactive” in each case. The Potency entry in [8], in experiment [9] and in [10] was “inactive” in each case. Also, the outcome in [3] was inactive.

On to `O=C(NCC1CCCCN1)c1cc(OCC(F)(F)F)ccc1OCC(F)(F)F` (stereo unspecified), for which the Potency result in [1], in experiment [2], in experiment [4], in experiment [7], in experiment [9] and in experiment [10] was “inactive” each time. Moreover, the call in experiment [3] was inactive.

On to `Cc1cccc(CN2CCN(C(c3ccccc3)c3ccc(Cl)cc3)CC2)c1` (stereo unspecified), for which the Potency result in experiment [1], in experiment [2], in [4], in experiment [5], in [6] and in experiment [10] was “inactive” each time. The outcome in experiment [3] was inactive. Further, the Potency was 2.45 µM (active) in [8] and 11 µM (active) in [9].

With `Cc1cc2c(s1)Nc1ccccc1N=C2N1CCN(C)CC1`, the Potency result in experiment [1], in experiment [2], in experiment [4], in experiment [5], in experiment [6] and in experiment [8] was “inactive” each time. The Potency result in [9] is “inactive”. Moreover, the compound was classed as inactive in experiment [3].

`COCCCN1CCC(NC(=O)c2cc(Cl)c(N)c3c2OCC3)CC1`: the Potency result in experiment [1], in [2], in experiment [4], in experiment [5], in [6] and in experiment [7] was “inactive” throughout. Moreover, in experiment [10], the Potency entry is “inactive”. For the same compound, the outcome in experiment [3] was inactive. In addition, the results for the Potency in experiment [8] and in experiment [9] were 3.47 µM (active) and 2.45 µM (active), respectively.

With `Cc1c(OCC(F)(F)F)ccnc1CS(=O)c1nc2ccccc2[nH]1` (stereo unspecified), the Potency entry in experiment [1], in [11], in [4], in [5], in experiment [6] and in [7] was “inactive” each time. The result in experiment [3], in experiment [12] and in experiment [13] was inactive. The Potency in [8] was 389 nM (active) and 1.07 µM (active); in experiment [9], 15.5 µM (active) and 13.5 µM (active).

For the compound `CN1CCC(=C2c3ccccc3CCc3sccc32)CC1`, the Potency result in [1], in experiment [2], in [4], in experiment [5], in experiment [14] and in experiment [9] was “inactive” in each case. Besides, in experiment [3], the outcome was inactive. Moreover, the Potency in [15] was 25.1 µM (active); in [8], 1.1 µM (active).

As for `COc1ccc2cc([C@H](C)C(=O)O)ccc2c1`, the Potency result in experiment [1], in experiment [2], in experiment [11], in experiment [4], in experiment [5] and in [7] was “inactive” in each case. Moreover, in [16], the Potency result was “inactive”. In addition, the result in [3], in [12] and in experiment [13] was inactive.

For the compound `CCCCN(CCCC)CCC(O)c1cc2c(Cl)cc(Cl)cc2c2cc(C(F)(F)F)ccc12` (stereo unspecified), the Potency result in experiment [1], in [2], in experiment [6] and in experiment [9] was “inactive” throughout. For the same compound, the call in experiment [3] was inactive. The Potency in experiment [8] was 0.55 µM (active); in experiment [10], 13.3 µM (active).

As to `COc1cc(OC)c(C(=O)CCCN2CCCC2)c(OC)c1`, the Potency result in [1], in experiment [2], in experiment [4], in experiment [5], in [6] and in experiment [7] was “inactive” in each case. Further, the Potency result in experiment [9] and in experiment [10] was “inactive” in each case. In experiment [3], the outcome was inactive. Further, the Potency in experiment [8] was 11 µM (active).
